# Tests used:
# Experiment in all cases: universal protein binding microarray (PBM); transcription factors of Arabidopsis thaliana; high values mean tight binding
# GST-ANAC092(1-176) = molecular target: T1, GST-ANAC092(1-176) (Arabidopsis thaliana, UniProt Q9FKA0 1-176); conditions: protein: recombinant; tags: GST; chain copies: 2; dsDNA, one strand shown
# T1 sequence: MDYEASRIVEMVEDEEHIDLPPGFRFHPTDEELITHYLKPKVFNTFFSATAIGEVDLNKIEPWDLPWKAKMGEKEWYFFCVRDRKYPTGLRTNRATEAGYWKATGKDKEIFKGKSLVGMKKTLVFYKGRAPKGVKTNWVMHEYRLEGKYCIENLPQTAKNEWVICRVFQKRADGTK
# In short: (§1)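 For zinc-finger proteins, zinc acetate was added while GST-tagged NAC-domain, full-length or DNA-binding-domain proteins were induced in cells. Purification used glutathione–Sepharose 4B, and quantification used A280 or anti-GST western blot. Custom all-10-mer Agilent 4 × 180K arrays, made double-stranded by primer extension, each received a protein at 200 to 500 nM final in duplicate. Scoring covered gapped and ungapped 8-mers, with binding given as the normalised enrichment score (E-score).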
# GST-NTL6(1-168) = GST-NTL6(1-168) (Arabidopsis thaliana, UniProt Q9SCK6 1-168); conditions: protein: recombinant; tags: GST; chain copies: 2; dsDNA, one strand shown
# In short: as §1
# GST-ANAC019 NAC domain = molecular target: T2, GST-ANAC019 NAC domain (Arabidopsis thaliana, UniProt Q9C932 14-162); conditions: protein: recombinant; tags: GST; chain copies: 2; dsDNA, one strand shown
# T2 sequence: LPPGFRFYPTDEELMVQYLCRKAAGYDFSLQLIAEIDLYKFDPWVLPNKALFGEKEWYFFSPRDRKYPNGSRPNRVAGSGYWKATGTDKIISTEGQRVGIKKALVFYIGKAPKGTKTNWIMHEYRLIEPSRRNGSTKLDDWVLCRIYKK
# In short: as §1
# GST-ANAC055(1-171) = molecular target: T3, GST-ANAC055(1-171) (Arabidopsis thaliana, UniProt Q9LDY8 1-171); conditions: protein: recombinant; tags: GST; chain copies: 2; dsDNA, one strand shown
# T3 sequence: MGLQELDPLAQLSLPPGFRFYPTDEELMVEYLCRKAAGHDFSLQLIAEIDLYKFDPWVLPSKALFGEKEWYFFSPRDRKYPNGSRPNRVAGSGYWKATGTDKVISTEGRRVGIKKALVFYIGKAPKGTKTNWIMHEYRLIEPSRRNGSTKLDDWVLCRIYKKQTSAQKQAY
# In short: as §1
# [1] = molecular target: T4, GST-ANAC092(1-285) full length (Arabidopsis thaliana, UniProt Q9FKA0 1-285); conditions: protein: recombinant; tags: GST; chain copies: 2; dsDNA, one strand shown
# T4 sequence: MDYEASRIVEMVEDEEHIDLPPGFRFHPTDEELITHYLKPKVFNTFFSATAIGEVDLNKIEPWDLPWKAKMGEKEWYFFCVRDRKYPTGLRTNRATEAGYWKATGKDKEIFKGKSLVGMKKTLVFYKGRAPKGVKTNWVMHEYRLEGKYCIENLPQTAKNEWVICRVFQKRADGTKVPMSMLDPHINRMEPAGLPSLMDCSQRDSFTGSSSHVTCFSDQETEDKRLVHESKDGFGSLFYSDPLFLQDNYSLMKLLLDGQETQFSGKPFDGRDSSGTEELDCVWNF
# In short: as §1
# GST-NTL8 NAC domain = molecular target: T5, GST-NTL8 NAC domain (Arabidopsis thaliana, UniProt Q9XIN7 14-156); conditions: protein: recombinant; tags: GST; chain copies: 2; dsDNA, one strand shown
# T5 sequence: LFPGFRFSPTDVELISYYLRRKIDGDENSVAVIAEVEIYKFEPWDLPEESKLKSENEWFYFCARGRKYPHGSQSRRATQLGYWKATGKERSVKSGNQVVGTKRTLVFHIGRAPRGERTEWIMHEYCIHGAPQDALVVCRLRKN
# In short: as §1
# GST-SND1(1-203) = molecular target: T6, GST-SND1(1-203) (Arabidopsis thaliana, UniProt Q9LPI7 1-203); conditions: protein: recombinant; tags: GST; chain copies: 2; dsDNA, one strand shown
# T6 sequence: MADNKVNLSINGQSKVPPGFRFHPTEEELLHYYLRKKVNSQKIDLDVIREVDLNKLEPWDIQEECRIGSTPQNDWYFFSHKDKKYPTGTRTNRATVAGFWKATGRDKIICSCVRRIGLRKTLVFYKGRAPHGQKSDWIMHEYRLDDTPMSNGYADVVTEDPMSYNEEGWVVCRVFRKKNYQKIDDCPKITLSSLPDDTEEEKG
# In short: as §1
# GST-VND7 NAC domain = molecular target: T7, GST-VND7 NAC domain (Arabidopsis thaliana, UniProt Q9C8W9 9-158); conditions: protein: recombinant; tags: GST; chain copies: 2; dsDNA, one strand shown
# T7 sequence: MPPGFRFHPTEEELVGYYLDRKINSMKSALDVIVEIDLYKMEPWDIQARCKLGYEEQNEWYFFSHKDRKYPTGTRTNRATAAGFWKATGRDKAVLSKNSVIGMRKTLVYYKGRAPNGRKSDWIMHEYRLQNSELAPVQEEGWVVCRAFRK
# In short: as §1
# GST-ATAF1 NAC domain = molecular target: T8, GST-ATAF1 NAC domain (Arabidopsis thaliana, UniProt Q39013 7-158); conditions: protein: recombinant; tags: GST; chain copies: 2; dsDNA, one strand shown
# T8 sequence: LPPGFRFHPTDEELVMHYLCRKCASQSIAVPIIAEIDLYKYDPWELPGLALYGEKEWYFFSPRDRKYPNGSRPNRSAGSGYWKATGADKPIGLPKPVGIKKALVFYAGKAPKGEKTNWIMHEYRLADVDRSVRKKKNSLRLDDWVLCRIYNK
# In short: as §1
# GST-NAP(1-166) = molecular target: T9, GST-NAP(1-166) (Arabidopsis thaliana, UniProt O49255 1-166); conditions: protein: recombinant; tags: GST; chain copies: 2; dsDNA, one strand shown
# T9 sequence: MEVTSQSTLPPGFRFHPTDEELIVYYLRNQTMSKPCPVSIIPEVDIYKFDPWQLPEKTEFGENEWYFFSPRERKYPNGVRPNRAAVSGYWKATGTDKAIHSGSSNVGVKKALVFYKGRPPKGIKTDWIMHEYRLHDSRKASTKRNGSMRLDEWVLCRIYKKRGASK
# In short: as §1
# GST-NST2(1-184) = molecular target: T10, GST-NST2(1-184) (Arabidopsis thaliana, UniProt Q9M274 1-184); conditions: protein: recombinant; tags: GST; chain copies: 2; dsDNA, one strand shown
# T10 sequence: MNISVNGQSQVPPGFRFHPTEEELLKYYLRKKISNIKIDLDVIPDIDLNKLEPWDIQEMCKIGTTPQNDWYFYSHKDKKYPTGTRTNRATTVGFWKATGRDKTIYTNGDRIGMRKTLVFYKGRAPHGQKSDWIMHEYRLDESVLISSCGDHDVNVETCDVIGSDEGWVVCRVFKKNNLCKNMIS
# In short: as §1
# GST-WRKY1(266-371) = GST-WRKY1(266-371) (Arabidopsis thaliana, UniProt Q9SI37 266-371); conditions: protein: recombinant; tags: GST; dsDNA, one strand shown
# In short: as §1
# Chain of GST-NTL6(1-168) (Q9SCK6 1-168): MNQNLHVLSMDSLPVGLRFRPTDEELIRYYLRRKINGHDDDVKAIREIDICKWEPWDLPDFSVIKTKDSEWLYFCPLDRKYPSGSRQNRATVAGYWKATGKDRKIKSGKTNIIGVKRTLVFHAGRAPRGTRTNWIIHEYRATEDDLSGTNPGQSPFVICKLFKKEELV
# Chain of GST-WRKY1(266-371) (Q9SI37 266-371): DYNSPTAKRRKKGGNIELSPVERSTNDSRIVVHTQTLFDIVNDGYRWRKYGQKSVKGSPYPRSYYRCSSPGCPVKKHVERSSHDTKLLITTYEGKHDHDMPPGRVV
Sequence,binding signal (GST-ANAC092(1-176)) [E-score],binding signal (GST-NTL6(1-168)) [E-score],binding signal (GST-ANAC019 NAC domain) [E-score],binding signal (GST-ANAC055(1-171)) [E-score],binding signal [1] [E-score],binding signal (GST-NTL8 NAC domain) [E-score],binding signal (GST-SND1(1-203)) [E-score],binding signal (GST-VND7 NAC domain) [E-score],binding signal (GST-ATAF1 NAC domain) [E-score],binding signal (GST-NAP(1-166)) [E-score],binding signal (GST-NST2(1-184)) [E-score],binding signal (GST-WRKY1(266-371)) [E-score]
AGCTTTCC,0.171,0.233,0.126,0.111,0.133,0.434,0.123,0.116,–,–,–,–
AAGCACGC,0.32,–,0.127,–,0.407,–,0.21,0.0817,0.121,0.0699,0.0521,–
AAGTCAGT,–,–,–,–,–,–,0.0862,–,–,–,–,0.411
CTTGCTTC,0.288,0.295,0.0507,–,0.368,0.303,0.403,0.0829,–,–,0.204,–
TGAAGGAA,0.108,0.379,0.0877,0.0856,0.0772,0.469,0.342,0.0645,0.0713,–,0.197,–
AAGAAACC,0.246,0.261,0.0937,0.135,0.311,0.435,0.216,0.139,0.177,–,0.265,–
CACGCTAA,0.453,0.0834,0.226,–,0.471,–,0.415,0.112,–,–,0.224,–
AGGAAAGC,0.23,0.253,0.214,0.119,0.0813,0.436,0.188,0.177,0.124,0.0763,0.0888,–
GCGTCAAA,–,–,–,–,0.0819,0.0775,0.0924,0.0799,–,–,0.052,0.409
CCACGCCA,0.372,–,0.0852,0.0687,0.415,–,0.141,0.102,0.145,0.0773,0.0528,–
TGACCGAA,–,–,–,–,–,–,0.0502,–,–,–,–,0.459
AAACCCTC,–,0.141,0.0591,0.134,–,0.414,0.101,0.1,–,0.0744,–,–
ACCCCGCC,0.271,0.182,0.295,0.123,0.264,0.284,0.32,0.241,0.253,0.1,0.213,–
CGTAGACC,–,–,–,–,–,–,0.0522,–,–,–,–,0.434
ACCTTTCC,0.188,0.196,–,0.0893,0.0538,0.431,0.143,0.0596,–,–,0.0986,–
CGAAGCAA,0.243,0.325,–,–,0.271,0.339,0.427,0.169,–,–,0.208,–
GAAGGAAA,0.243,0.455,0.118,0.184,0.131,0.485,0.234,0.108,0.096,–,0.214,–
CCCCGCCC,0.325,0.319,0.329,0.178,0.343,0.372,0.378,0.273,0.262,0.0894,0.297,–
GGCGTAAC,0.21,–,–,–,0.277,–,0.421,0.0835,0.0594,0.0618,0.129,–
TGAAGCAA,0.232,0.389,0.0575,–,0.32,0.422,0.447,0.187,–,–,0.314,–
CGTTGACA,–,–,–,–,–,–,0.0727,–,–,–,–,0.464
ACGCCATG,0.336,–,–,–,0.404,–,0.222,0.0848,–,0.154,0.128,–
GAGGGTAA,0.0757,0.17,–,0.0669,0.109,0.474,0.108,0.079,0.123,–,0.173,–
